HIF act: HIF pathway transcriptional activation; activation, % at 7.5 µM (by protocol); U2OS HRE-luciferase reporter, luminescence; normalized: DMSO 0%, desferrioxamine 100%; 300,000 compounds, 0.32% hits; AID 1910;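 active = mean activation of at least 10% of the iron chelator positive control signal, with at least half of replicates also reaching 10%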
AHR act: activators of human aryl hydrocarbon receptor; 320,000 compounds, 2.5% hits; AHR-responsive luciferase reporter cells, luminescence; activation, % at 5 µM; in the data active = activation above about 47%;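 note: 0% = vehicle wells and 100% = reference agonist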
Target sequence (P35869 whole entry, looked up): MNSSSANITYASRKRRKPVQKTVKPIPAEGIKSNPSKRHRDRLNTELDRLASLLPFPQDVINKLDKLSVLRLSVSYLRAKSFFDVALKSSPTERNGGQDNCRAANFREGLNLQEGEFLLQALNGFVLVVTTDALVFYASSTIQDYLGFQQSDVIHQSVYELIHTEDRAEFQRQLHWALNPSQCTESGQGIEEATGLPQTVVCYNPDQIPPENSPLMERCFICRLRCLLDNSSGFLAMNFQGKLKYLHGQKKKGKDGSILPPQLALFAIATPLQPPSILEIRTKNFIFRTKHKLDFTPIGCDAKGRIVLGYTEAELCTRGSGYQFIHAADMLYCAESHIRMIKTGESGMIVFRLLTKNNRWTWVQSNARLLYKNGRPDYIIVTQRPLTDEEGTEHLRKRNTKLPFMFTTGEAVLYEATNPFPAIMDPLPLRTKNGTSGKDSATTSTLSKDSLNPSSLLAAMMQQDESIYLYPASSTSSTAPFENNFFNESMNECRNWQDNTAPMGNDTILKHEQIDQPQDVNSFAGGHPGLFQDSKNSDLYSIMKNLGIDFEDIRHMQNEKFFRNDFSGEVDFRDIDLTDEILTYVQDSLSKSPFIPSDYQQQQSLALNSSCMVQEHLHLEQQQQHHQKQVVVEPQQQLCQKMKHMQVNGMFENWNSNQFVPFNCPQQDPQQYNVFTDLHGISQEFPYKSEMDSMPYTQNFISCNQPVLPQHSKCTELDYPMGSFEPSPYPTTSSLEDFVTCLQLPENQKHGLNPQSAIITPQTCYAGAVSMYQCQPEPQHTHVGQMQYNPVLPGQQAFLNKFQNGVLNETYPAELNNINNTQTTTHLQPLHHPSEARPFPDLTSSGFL
PLCg1 inh: PLC-gamma1 (human) inhibition, primary screen | inhibition, % at 12.2 µM | purified PLC-gamma1, fluorogenic substrate, fluorescence | 370,000 compounds, 0.84% hits | AID 720700 | P19174; in the data active = inhibition above about 9.5%
HGIII-sPLA2 inh: Blocks human group III sPLA2 activity | Q9NZ20 | QFRET BODIPY PC-A2 liposome hydrolysis, fluorescence | inhibition, % at 12.2 µM | 370,000 compounds, 0.56% hits | AID 743126;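 active = inhibition above mean plus 3 SD of compounds lying within the high and low control bounds, cut at about 19% in these data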;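 note: 0% = median of test compound wells and 100% = no enzyme DMSO wells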
Yeast superoxide: yeast age-related superoxide inhibition as caloric restriction mimetic | S. cerevisiae aged cells, superoxide DHE fluorescence; stronger effect = lower value | superoxide response (% of plate mean), % at 10 µM | 330,000 compounds, 0.18% hits | AID 2690;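 active = superoxide response under a set limit, about three screen SD below normal, cut at about 65% in these data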;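 note: yeast aged for seven days with compound at 30 °C before DHE staining; 100% = average MFI of all compound-treated wells on the plate with controls excluded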
PLC-beta3 inh: blocks human PLC-beta3 enzyme activity | Q01970 | Purified PLC-beta3, fluorogenic substrate, fluorescence | inhibition, % at 12.2 µM | 370,000 compounds, 0.18% hits | AID 720704; in the data active = inhibition above about 11%;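 note: 0% = median of compound wells on plate and 100% = full blocker control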
An asterisk follows results filed as active; x = not tested or not shown. Shown are actives, neighbours in structure and some others; about 3.9% of the full set was active somewhere.

SMILES | HIF act | AHR act | PLCg1 inh | HGIII-sPLA2 inh | Yeast superoxide | PLC-beta3 inh
Cc1cc(NC(=O)c2cc(-c3ccccn3)nc3c(Cl)cccc23)no1 | -0.8 | 22.9 | -3.2 | 2.5 | 80.8 | -12.2
COC(=O)[C@]12C[C@H](CC(=O)N3CCCC3)C(=O)N(Cc3ccc4c(c3)OCO4)C1=C[C@H](C(C)C)O[C@@H]2C1CC1 | x | x | 3.2 | 6.2 | x | 1.7
CC(C)CC(=O)Nc1cccc(-c2nc3ccccc3[nH]2)c1 | 1.0 | 57.6* | -0.4 | 0.9 | 90.6 | -8.4
COC(=O)c1c(C(=O)OC)c2ccncn2c1Cl | 0.4 | 74.0* | -22.2 | 6.2 | 106.8 | -26.2
O=C(Nc1ccc(F)c(Cl)c1)c1ccccc1 | x | 55.6* | 0.8 | 1.9 | 98.0 | 1.0
Cc1ccc(-n2c(Cc3cccs3)nnc2SCc2ccc(C#N)cc2)cc1 | x | x | -1.1 | 2.8 | x | 3.7
Cc1ccc(C(=O)Nc2nnc(S(=O)(=O)N3CCC(C)CC3)s2)cc1 | 0.1 | 3.0 | -3.2 | 6.9 | 87.0 | -5.4
CC(=O)c1ccc(N2CCN(S(=O)(=O)c3ccc4c(c3)CCC(=O)N4)CC2)cc1 | x | x | -2.4 | 9.7 | x | -3.2
COC(=O)[C@]12C[C@H](CC(=O)N3CCCC3)C(=O)N(Cc3ccco3)C1=C[C@H](C(C)(C)C)O[C@@H]2C | x | x | 1.3 | -0.3 | x | 1.6
CCCOc1ncnc2c1[nH]c1ccccc12 | 2.4 | 79.9* | -43.3 | 4.8 | 86.4 | -56.9
COC(=O)N/N=C/c1cc(Cl)cc(Cl)c1OCc1ccc(F)cc1 | -2.5 | 55.2* | 0.0 | -2.4 | 89.4 | 4.3
CC(=O)Nc1cccc(C(=O)N/N=C/c2c[nH]c3ccccc23)c1 | -0.3 | 75.8* | -15.2 | 7.1 | 98.9 | -29.8
Cc1ccc(Nc2nc(N)c([N+](=O)[O-])c(NCCO)n2)cc1C | 1.7 | 80.8* | 3.1 | 12.7 | 105.7 | -2.9
O=C(c1cc2cc(F)ccc2[nH]1)N1CCN(C(=O)c2ccco2)CC1 | 0.8 | 54.4* | -6.7 | 0.7 | 102.7 | -17.6
CCC(=O)Nc1nc2c(OC)ccc(OC)c2s1 | -0.2 | 68.5* | -12.4 | 2.3 | 96.1 | -18.1
CCCc1cc(=O)n2[nH]c(-c3ccccc3)cc2n1 | 2.0 | 71.9* | -10.8 | -5.3 | 98.5 | -7.0
COC(=O)C1=C(C)N(Cc2ccccc2C(F)(F)F)C(=NCc2ccccc2C(F)(F)F)NC1c1ccc(C(F)(F)F)cc1 (configuration not stated) | x | x | 1.1 | -7.0 | x | 2.8
COC(=O)CCCC(=O)N1CCC(CCC(=O)NCc2ccc(F)cc2)CC1 | -1.2 | -1.8 | 1.5 | 3.2 | 98.0 | -2.2
Cc1cc(-c2ccccc2)nc(Cl)c1C#N | -0.1 | 76.2* | -3.2 | -5.8 | 103.7 | 0.8
CCOC(=O)[C@@]12CCCC=C1N(CCc1ccc(Cl)cc1)C(=O)[C@H]2CC(=O)N1CCOCC1 | x | x | 1.3 | 7.4 | x | -2.5
c1ccc2sc(-c3csc4c3CCNC4)nc2c1 | x | x | -5.4 | -0.8 | x | -5.6
CCOC(=O)N/N=C/c1cn(CCCOc2ccc(C)cc2)c2ccccc12 | 1.0 | 32.5 | 2.0 | -26.2 | 93.0 | 0.0
O=C1NCCN1CCN1CCC(c2cn(-c3ccc(F)cc3)c3ccc(Cl)cc23)CC1 | x | x | -3.3 | -17.8 | x | -6.9
CCOc1ccc2cc(C3CC(c4ccco4)=NN3S(=O)(=O)c3ccccc3)c(Cl)nc2c1 (configuration not stated) | 1.1 | 1.8 | -10.2 | -2.3 | 119.4 | -14.5
O=C1c2ccccc2C(=O)N1CCc1ccccc1 | 1.9 | 60.3* | 0.7 | -2.5 | 85.2 | -1.9
SMILES | HIF act | AHR act | PLCg1 inh | HGIII-sPLA2 inh | Yeast superoxide | PLC-beta3 inh
CCC(=O)NC(=S)Nc1ccc(NC(=O)c2ccccc2[N+](=O)[O-])cc1 | 2.3 | -2.2 | 4.5 | -0.7 | 107.4 | 4.4
COc1cc(/C=C/C(=O)N(C)CC(=O)Nc2ccccc2SC)cc(OC)c1OC | x | 7.0 | -28.7 | 11.4 | 91.7 | -44.0
O=C(NNc1nc2c(F)cc(F)cc2s1)C1COc2ccccc2O1 (configuration not stated) | -0.6 | 5.5 | -0.9 | 4.5 | 106.1 | -6.5
CCCCN1CCN(C(=O)c2ccc(CNC(=O)c3cccc(Br)c3)cc2)CC1 | x | x | 2.9 | -10.8 | x | 6.0
CCC(=O)OCCCN1CCC2(CCC(c3ccccc3)CC2)C1=O (configuration not stated) | x | x | 0.0 | 0.6 | x | -5.0
CC(NC(=O)c1ccccc1Cl)c1ccc(-n2ccnc2)cc1 (configuration not stated) | -0.2 | 53.9* | 3.0 | 5.9 | 94.0 | -6.1
O=C(/C=C/c1ccco1)NC(=S)Nc1cccc(-c2nc3ccccc3o2)c1 | 3.2 | 56.8* | -12.0 | -2.4 | 96.7 | -22.2
CCOCCCNC(=O)c1c[nH]c2ccc(OCC)cc2c1=O | -0.1 | 51.3* | 1.7 | 1.5 | 91.3 | -4.4
CCc1ccc2[nH]cc(S(=O)(=O)c3ccc(C)c(C)c3)c(=O)c2c1 | -0.7 | 1.5 | -1.8 | -12.2 | 118.4 | -2.1
CN(CCN(C)C(=O)c1[nH]cnc1C(=O)Nc1ccccc1)C(=O)c1[nH]cnc1C(=O)Nc1ccccc1 | x | 47.4* | -0.2 | 2.0 | 102.2 | -4.1
COc1cccc(CNC(=O)[C@H]2CCCN2C(=O)[C@H]2CCCN2C(=O)c2cccc(OC)c2)c1 | x | x | -0.6 | 3.9 | x | -1.4
C#CCOCCOCCOCCNc1nc(N2CCN(C(=O)[C@H](CCCN=C(N)N)n3cc(C(N)[C@@H](C)CC)nn3)CC2)nc(N2CCN(C(=O)[C@H](CC(N)=O)n3cc([C@@H](N)CC(N)=O)nn3)CC2)n1 (some centres not stated) | x | -0.2 | 0.4 | 6.7 | 86.8 | 1.2
C/C(=N\NC(N)=S)c1ccccc1 | 0.1 | -0.2 | 1.0 | 3.9 | 97.3 | -5.5
Clc1ccc2c(NCc3ccccn3)ncnc2c1 | 0.7 | 59.5* | -9.0 | 2.5 | 95.2 | -12.2
Cc1ccc(S(=O)(=O)N2CCN(C(=O)CN3C(=O)c4ccc([N+](=O)[O-])cc4C3=O)CC2)c(C)c1 | -0.8 | 2.6 | 3.3 | 8.6 | 100.8 | -9.1
COc1cccc(-c2noc(-c3ccc(Cl)nc3)n2)c1 | 1.6 | 53.6* | 2.8 | -2.8 | 87.4 | 4.1
C[C@H]1Cn2cnc(C(=O)N(C)Cc3ccccc3)c2C(=O)N1 | x | x | -0.2 | 1.9 | x | -0.4
CCOc1ccc(NC(=O)CC2C(=O)Nc3ccccc3N2C(=O)c2ccccc2)cc1 (configuration not stated) | 25.9* | 1.4 | 4.2 | -2.1 | 114.4 | -7.0
COCCCNc1nc(N)c([N+](=O)[O-])c(Nc2ccccc2OC)n1 | -0.5 | 56.3* | -5.2 | -6.4 | 97.2 | -5.5
CCOP(=O)(OCC)C(NC(=O)Nc1ccc(Cl)cc1)C(N)=O (configuration not stated) | -0.2 | -1.7 | -1.9 | 10.0 | 97.7 | -0.9
CC(C)C[C@H]1COc2cc(N3CCOCC3)ccc2S(=O)(=O)N1 | x | x | -4.1 | 7.7 | x | -4.4
N#CCCN(C(=O)CSc1nc2ccccc2c(=O)[nH]1)c1ccc(F)cc1 | x | 1.3 | 0.2 | 0.7 | 121.0 | -2.3
O=C(Nc1cccnc1)/C(N=Nc1cccnc1)=C(\O)c1ccccc1 | -0.1 | 60.9* | 2.8 | 0.1 | 95.3 | 2.2
CCCOc1ccc(F)cc1-c1cc(C(=O)Nc2ccc(OC)cc2C)[nH]n1 | x | x | 0.8 | 3.9 | x | -1.4
COc1cc2ccccc2cc1C(=O)Nc1cccnc1 | 3.8 | 77.2* | -7.4 | -2.2 | 121.9 | -5.2

Screening results deposited in PubChem BioAssay by several laboratories.
